Compounds with a hit are over-represented: about 17% of the library has one in this group of screens.
DT40 TDP1 no CPT: qHTS for Inhibitors of human tyrosyl-DNA phosphodiesterase 1 (TDP1): qHTS in cells in absence of CPT. DT40 Tdp1-/- hTDP1 cells, no CPT, ATP luminescence, 48 h. Potency, µM (highest dose often 46.2 µM), hits mostly inhibitors. hit rate 15% among 420,000. AID 686978, 2013; also: nearly all actives have a fitted effect of over 55% in size
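DT40 Tdp1-/-;hTDP1 cells, no CPT (DMSO vehicle only), 400 cells/well; compounds pin-transferred; ≥48 hr, 37 °C; CellTiter-Glo 30 min RT dark, luminescence read.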
ATXN2 expr inh: inhibitors of ATXN2 expression; HEK-293 ATXN2-luciferase reporter, luminescence, 24 h; Potency, µM (series often up to 57 µM), hits mostly inhibitors; hit rate 0.72% among 360,000; AID 1745845; also: nearly all actives have a fitted effect of over 55% in size
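qHTS (up to 57 uM final) was run with 24 h compound exposure of reporter cells at 37 °C. Each well was multiplexed: SteadyGlo luminescence measured ATXN2-luciferase expression after a fluorogenic Gly-Phe-AFC viability readout (25 uM final).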
ATXN viability: viability counter-screen for ATXN expression inhibitors; S2 cells (HEK-293 line with an ATXN2-luciferase reporter) viability, CellTiter-Fluor protease fluorescence, 24 h; hit rate 0.49% among 400,000; Potency, µM (highest dose often 56.7 µM), hits mostly cytotoxic; also: nearly all actives have a fitted effect of over 40% in size
HepG2 tox: HepG2 cytotoxicity, counter-screen for TGF-b inhibitors; HepG2 CAGA-GFP viability, ATP luminescence, 18 h; Potency, µM (series often up to 46.1 µM), most hits filed as cytotoxic; hit rate 0.76% among 410,000
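HepG2 CAGA-GFP cells (1000/well, DMEM with 1% FBS) received compound, then TGF-beta at 500 pg/mL final, and were incubated 18 hours at 37 degrees C. Viability was read by CellTiter-Glo luminescence. Media-only wells were set as complete cell-killing and DMSO as no toxicity.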
TGFb inhibitor: inhibitors of TGF-b signaling | HepG2 CAGA-GFP TGF-b/SMAD3 reporter, GFP fluorescence, 18 h; TGF-beta stimulated, 500 pg/mL final | Potency, µM (highest dose often 46.1 µM), hits mostly inhibitors | hit rate 1.2% among 410,000 | AID 588855; also: nearly all actives have a fitted effect of over 65% in size
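HEPG2 CAGA-GFP, 1000 cells/well; 2 h settle, 37 C; cpd via pin tool; TGF-b 500 pg/mL final; 18 h, 37 C; GFP imaging ex488/em500-530; %Activity normalised to -TGF-b and +DMSO controls; CRC fit, curve class.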
DT40 TDP1 CPT: DT40-hTDP1 cell growth loss with CPT; Potency, µM (doses to about 46.2 µM), actives largely listed as inhibitors; chicken DT40 Tdp1-/-;hTDP1 cells + 20 nM CPT, ATP luminescence, 48 h; hit rate 12% among 420,000; also: nearly all actives have a fitted effect of over 55% in size
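Cell growth measured by CellTiter-Glo luminescence after a minimum 48 h, 37 C compound exposure with 20 nM CPT in Tdp1-knockout DT40 cells stably expressing hTDP1, seeded 400/well; qHTS titration format.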
Hits are given with their value; . = inactive; ? = inconclusive; / = no result shown. Calls follow the shape of the dose curve; as a rule, active = well fitted curve in the direction sought with a large enough effect; inconclusive = small, poorly fitted or top-dose-only effect, or another doubt; inactive = no such curve, though single readings can be large; an effect the other way counts as inactive or inconclusive.

SMILES	DT40 TDP1 no CPT	ATXN2 expr inh	ATXN viability	HepG2 tox	TGFb inhibitor	DT40 TDP1 CPT
Cc1c(C(=O)C(=O)N2CCN(Cc3ccc4c(c3)OCO4)CC2)c2ccccc2n1C	?	/	.	.	.	?
CC(C)c1nc2ccc(C(=O)NCCCN3CCN(c4ccccc4)CC3)cc2o1	?	.	.	.	.	?
Nc1nc(-c2ccc(Oc3ccccc3)cc2)c(CC(=O)O)s1	.	.	.	.	.	.
COc1cccc(-n2nc(-c3ccnn3-c3cccc(Cl)c3)c(=O)n(C)c2=O)c1	16µM	/	.	.	?	23µM
COc1cccc(OC)c1C(=O)Nc1cccc(-n2cnnn2)c1	.	/	.	.	.	.
Cc1cc2c3c(c1C)C1(C(=O)N3C(C)(C)CC2C)C(C#N)=C(N)Oc2cc(O)ccc21 (centres undefined)	?	?	22µM	.	?	?
CCN(CCCNC(=O)c1nn(-c2ccc(OC)c(Cl)c2)c(=O)c2c1c1ccccc1n2C)c1ccccc1	.	.	.	.	.	.
COc1ccc(-c2cnc3nc[nH]c(=O)c3n2)cc1	.	.	.	.	.	.
COc1cccc2sc(=NC(=O)CS(=O)(=O)c3ccc(F)cc3)n(C)c12	12µM	.	.	.	?	?
Cc1nc(CS(=O)c2ccc(Cl)cc2)cc(NCc2ccc(Cl)cc2Cl)n1 (centres undefined)	21µM	.	.	.	?	15µM
CN(C)C1CCCCC=CC(=O)NC1 (centres undefined)	.	/	.	.	.	.
O=C(CSC1=NNC(c2ccccn2)S1)Nc1ccccc1 (centres undefined)	1.8µM	?	?	.	?	2.1µM
Cc1ccc2c(c1)c(/C=C/c1cc[n+](C)cc1)c(C)n2C	0.41µM	/	.	.	.	0.52µM
Cc1cc(C)nc(SCc2nnc(SCC(=O)Nc3nc(-c4ccccc4)cs3)n2-c2ccccc2)n1	18µM	.	.	.	.	?
CCSc1nc(-c2ccco2)ccc1C#N	?	.	.	.	.	23.1µM
CC(C)(C)OC(=O)N1CCC(c2c(C(=O)Nc3ccc4c(c3)OCCO4)cnn2-c2ccc(F)cc2F)CC1	.	/	/	.	?	21µM
O=c1[nH]c(-c2ccccn2)nc(C(F)(F)F)c1Br	4.6µM	.	?	.	.	6.5µM
CC(C)CC1C(=O)N(Cc2cn(CCC3OCCCO3)nn2)CCS(=O)(=O)N1Cc1ccc(-c2ccc(Cl)nc2)cc1 (centres undefined)	20.6µM	?	/	.	.	?
CC1(C(=O)NCc2cccc3ccccc23)CCN1Cc1cccc2c1OCO2 (centres undefined)	15µM	.	.	.	?	23µM
Cc1cc(C)n2c(NC3CCCC3)c(-c3cccnc3)nc2n1	.	.	.	/	/	.
Cc1ccc(N(Cc2cc3ccc(C)cc3[nH]c2=O)C(=O)c2ccco2)c(C)c1	23µM	/	.	.	.	?
Cc1cc(C(=O)N2CCCC(N3CCN(c4ccccc4C)CC3)C2)n(C)n1 (centres undefined)	?	.	.	.	.	?
C=CCn1c(=O)/c(=C/c2ccsc2)s/c1=C(\C#N)C(=O)NCCN1CCOCC1	?	.	.	.	.	.
COc1ccc(OC)c(NC(=O)C2CCN(S(=O)(=O)c3ccc4c(c3)CCCC(=O)N4)CC2)c1	/	.	.	.	.	/
O=C(c1cc2ccccc2o1)N1CCN(Cc2ccc3c(c2)OCO3)CC1	.	.	.	.	.	.
CC(C)c1cccc(C(C)C)c1NC(=O)COC(=O)C1CCC1	.	.	.	.	.	.
Cc1cccc(NC(=O)N2CCN3CCCCC3C2)c1C (centres undefined)	.	/	/	.	.	.
O=C(CC(NC(=O)C(F)(F)F)c1ccccc1)Nc1nnc(CCc2ccccc2)s1 (centres undefined)	.	/	.	.	.	.
CSc1nnc2c3cc(C)ccc3n(Cc3ccccc3)c2n1	12µM	?	?	.	.	?
Cc1ccc(S(=O)(=O)Nc2ccc3c(c2)CC(=O)N([C@H](C)CO)C[C@@H](C)[C@H](CN(C)Cc2ccc(-c4ccccc4)cc2)O3)cc1	?	?	22µM	.	11µM	?
